An excerpt weighted towards active compounds, which were near 7.8% of everything screened.
VACV Venus inh: inhibitors of vaccinia virus (Venus reporter). hit rate 0.46% among 330,000. Vaccinia virus Venus reporter expression, fluorescence. Potency, µM (doses to about 36.5 µM), for inactives: at the top dose activity change, negative = inhibition, usual class: inhibitors; calls by dose curve; tested in A549 cells; also: potency is read from the fitted curve at half-maximal effect; nearly all actives have a fitted effect of over 30% in size
HCMV antiviral: human cytomegalovirus inhibition; HFF cells, HCMV-luciferase reporter, 72 h; active compounds read low; activity change, negative = inhibition, % at 57.5 µM; hit rate 4.5% among 410,000; AID 1259415; in the data active = activity change below about -60%; inconclusive = no clear call, values can overlap the other calls; inactive = above about -39%
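HFF cells seeded 16 h at 37C, treated with compounds, infected with luciferase-reporter HCMV at MOI 1 PFU/cell; luciferase read at 72 h post infection, normalized to buffer-only and Salinomycin controls.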
HCV inh: inhibitors of hepatitis C virus infection | Potency, µM (top dose mostly 41.8 µM), for inactives: top-dose activity change, negative = inhibition, most hits filed as inhibitors | Huh7.5.1 HCVcc-Cre infection, luciferase reporter, 44 h | hit rate 3.4% among 340,000 | AID 651820; active = well fitted inhibition curve with a large enough effect; inconclusive = small, poorly fitted or top-dose-only effect, or another doubt; inactive = no such curve, though single readings can be large or run the other way; also: potency is read from the fitted curve at half-maximal effect
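Seed cells (1,000/well) for 4 h; treat with compound and infect with HCVcc-Cre, moi about 0.5. Incubate 44 h, then detect luciferase activity.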
MARV entry inh: inhibitors of Marburg virus binding or cell entry | Marburg virus pseudotyped entry inhibition, cell reporter | Potency, µM (titrated, usually from 37.8 µM), for inactives: at the highest dose activity change, negative = inhibition, hits mostly inhibitors | hit rate 1.8% among 300,000; calls by dose curve; tested in HEK293 cells; also: potency is read from the fitted curve at half-maximal effect
VACV mCherry inh: vaccinia inhibition (mCherry reporter). Vaccinia virus mCherry reporter infection, fluorescence. Potency, µM (top dose mostly 36.5 µM), for inactives: at the top dose activity change, negative = inhibition, hits mostly inhibitors. hit rate 0.63% among 310,000. AID 720579; calls by dose curve; tested in A549 cells; also: potency is read from the fitted curve at half-maximal effect; nearly all actives have a fitted effect of over 35% in size
Lassa entry inh: blocks Lassa virus binding to or entry into cells; Lassa virus pseudotype entry inhibition, cell reporter; Potency, µM (highest dose often 37.9 µM), for inactives: at the top dose activity change, negative = inhibition, most hits filed as inhibitors; hit rate 1.2% among 300,000; calls by dose curve; tested in HEK293 cells; also: potency is read from the fitted curve at half-maximal effect; nearly all actives have a fitted effect of over 50% in size
Active calls of the source: *; i = inactive; u = inconclusive; x = no result given; + = active, no number; ! = not confirmed by another sample; [ ] = dose if it differs, or a comment. % is scaled to controls: 0 for no effect and ±100 for the full control effect.

SMILES | VACV Venus inh | HCMV antiviral | HCV inh | MARV entry inh | VACV mCherry inh | Lassa entry inh
CC(=O)c1ccc(NC(=O)c2cn(-c3ccccc3)nc2-c2ccc(Br)cc2)cc1 | -19% | -1 | x | x | u | 6%[46.1 µM]
COc1ccc(-c2onc(C)c2C)cc1S(=O)(=O)N(C)Cc1ccccc1 | -25% | u | x | x | -29% | -18%[46.1 µM]
Cc1ccc(-n2cc(-c3ccc([N+](=O)[O-])cc3)[nH]c2=S)c(C)c1 | -21% | -64* | u | 0% | u | 0%
CCOc1ccc(OCC(O)CNC2CCN(Cc3ccccc3)CC2)cc1 (stereo unspecified) | u | -64* | u | 1.6µM* | -13% | 6.3µM*
Cc1cc(N2CCCC2=O)cc(C)c1S(=O)(=O)NCCOc1ccccc1 | -22% | -77* | u | -25% | -17% | -1%
O=C(CSc1ncnc2scc(-c3ccccc3)c12)N1CCN(c2ccccc2F)CC1 | -21% | u | u | u | -13% | u
COc1ccccc1/C=C/C=N/N1CCN(c2ccccn2)CC1 | -1% | -64* | -13% | -17% | x | -14%
CCCc1c(C(=O)OCC)nnc2c(-c3ccccc3)c(C)nn12 | 1% | -4 | x | -3%[46.1 µM] | -3% | u
O=C(Nc1ccc(Nc2ccccc2)cc1)c1cc([N+](=O)[O-])ccc1Cl | x | 43 | 11µM* | x | x | x
S=C(NCCSCc1ccccc1Cl)Nc1ccccc1 | -25% | -22 | u | u | -28% | u
CCOC(=O)c1c(NC(C)=O)sc2c1CCN(Cc1ccccc1)C2 | -16% | 21 | u | x | u | x
C#CCCC[C@@H](/C=C/C(=O)OCC)NC(=O)C(F)(F)F | x | 0 | x | x | x | x
O=C(c1ccc(S(=O)(=O)c2ccccc2Cl)c([N+](=O)[O-])c1)N1CCN(Cc2ccccc2)CC1 | -16% | -85* | u | u | -6% | u
CCC12CN3CC(CC)(CN(C1)C3c1c[nH]c3ccccc13)C2=O (stereo unspecified) | -28% | 34 | x | x | -12% | u
C=CCn1c(O)c(N=NC(=S)Nc2ccc(OC)cc2)c2ccccc21 | -30% | -72* | u | u | -29% | u
O=C(COCc1cc(-c2cccs2)on1)N1CCN(c2ccc(F)cc2)CC1 | -12% | -16 | x | x | -19% | u
CCn1ccnc1CN1CCCC(C(=O)c2ccc3cc(OC)ccc3c2)C1 (stereo unspecified) | -12% | -9 | 10µM* | u | -24% | u
CCC(C(=O)Nc1c(C)cccc1C)n1c(-c2ccc(-c3ccccc3)cc2)nc2ccccc21 (stereo unspecified) | -16% | -34 | x | x | -20% | x
O=C(c1ccc(S(=O)(=O)Cc2ccccc2F)c([N+](=O)[O-])c1)N1CCCC1 | 2% | -5 | 4% | u | -8% | -2%
CC1CCc2[nH]c3ccc(C(=O)NCCCOC(C)C)cc3c2C1 (stereo unspecified) | x | -20 | 10µM* | x | x | x
CC1CC(C)CN(C(=O)c2ccc3c(c2NCCO)C(=O)c2ccccc2C3=O)C1 (stereo unspecified) | 15% | -13 | u | 10µM* | -24% | u
CN(C)S(=O)(=O)c1ccc(C(=O)Nc2nc(-c3cc4ccccc4o3)cs2)cc1 | x | -69* | u | u | x | u
Fc1ccccc1NC(=S)NCCc1ccccc1 | -13% | -19 | -11% | u | -17% | 12%
COc1ccccc1N1CCN(C(=O)CN2C(=O)COc3ccc(S(=O)(=O)N4CCC(C)CC4)cc32)CC1 | -3% | 16 | x | -1%[46.1 µM] | -10% | 15%[46.1 µM]
CC(C)OCCCNC(=O)c1ccc(NC(=O)C2CCCO2)cc1 (stereo unspecified) | -12% | 38 | 3% | u | -8% | 3%
SMILES | VACV Venus inh | HCMV antiviral | HCV inh | MARV entry inh | VACV mCherry inh | Lassa entry inh
COC(=O)[C@H]1C[C@@H]1[C@H](NP(=O)(c1ccccc1)c1ccccc1)c1ccccc1 | -6% | -11 | 0% | -45% | i | 5%
CCCc1cc(=O)oc2cc(OCC(=O)Nc3cc(C)on3)ccc12 | -9% | -6 | 9% | -2% | i | 9%
CC1CCCCN1S(=O)(=O)c1ccc(C(=O)Nc2sc3c(c2C(N)=O)CC(C)(C)NC3(C)C)cc1 (stereo unspecified) | -17% | u | x | x | -17% | 2%[46.1 µM]
COC(=O)c1cc2oc3ccccc3c2n1Cc1nc(-c2cccc(C)c2)oc1C | 3% | 15 | x | u | -8% | x
COc1ccc(OC)c(NC(=O)COC(=O)/C=C/c2c(C)nn(C3CCS(=O)(=O)C3)c2Cl)c1 (stereo unspecified) | -25% | -15 | -22% | -6% | x | -2%
COC(=O)Cn1c(=O)c2cccn2c2ccc(F)cc21 | -7% | -7 | x | -1%[46.1 µM] | -11% | 6%[46.1 µM]
COc1ccc(C)cc1NC(=O)Cn1c(=O)ccc2cc(S(=O)(=O)N3CCC(C)CC3)ccc21 | -17% | -114* | x | x | -20% | 2%[46.1 µM]
CCCCCc1nn2cc(-c3ccccc3)nc2s1 | -16% | 25 | x | 6%[46.1 µM] | -16% | u
CCc1ccccc1NC(=S)NCCSc1ccc(Cl)cc1 | -9% | -88* | -12% | u | -14% | u
NCC(=O)Nc1ccc(Cl)cc1C(=O)c1ccc[nH]1 | -16% | -66* | 9% | x | u | x
CCn1c(O)c(N=NC(=O)CNC(=O)c2ccco2)c2ccccc21 | u | -62* | -6% | x | -23% | x
CCC1C(c2cc(OC)c(OC)c(OC)c2)c2cc3c(cc2OC1N1CCCC1)OCO3 (stereo unspecified) | u | -3 | u | u | -9% | 8.9µM*
COc1cc(NC(=O)c2cc(OC)c(OC)c(OC)c2)c(OC)cc1NC(=O)CN1CCCCC1 | -5% | 34 | 2.5µM* | u | x | -24%
Cc1nn2c(=O)cc(COC(=O)COc3ccc(F)cc3)nc2s1 | -3% | 2 | x | x | 7% | 11%[46.1 µM]
Cc1cccc(C(=O)NCC(=O)OCC(=O)c2ccc3ccccc3c2)c1 | 8% | x | x | x | 37% | x
C=CC(=O)Nc1cccc(Oc2ccnc3[nH]ccc23)c1 | 5.6µM* | x | 34%[8.37 µM] | x | u | x
Cc1cc(NC(=O)c2ccco2)cc(-c2nc3cc(Cl)ccc3o2)c1O | u | -61* | x | 1%[46.1 µM] | u | 19%[46.1 µM]
CCOc1cc(/C=C/c2ccc3cccc([N+](=O)[O-])c3n2)ccc1OCC(=O)N(C)C | u | -109* | u | u | u | x
COc1ccc(C(=O)C2CCCN(C(=O)CCc3scnc3C)C2)c(C)c1 (stereo unspecified) | -16% | -76* | u | 4%[46.1 µM] | -7% | -22%[46.1 µM]
COc1ccc2cc(-c3cc(C(=O)OCC(=O)NC4CCS(=O)(=O)C4)c4ccccc4n3)ccc2c1 (stereo unspecified) | -26% | 66 | u | 3.2µM* | u | 3.5µM*
COc1ccc(CNC(=O)c2cnn(-c3ccccc3)c2-n2cccc2)cc1OC | -7% | -12 | x | -27%[46.1 µM] | -18% | x

Screening results: PubChem BioAssay, National Center for Advancing Translational Sciences (NCATS)
